Consider 19 compounds from PubChem BioAssay (NCI).

The structures appear in SMILES notation. Values joined by “and” are separate entries in the source; they are usually repeats but may differ in a detail not shown here. Identical values can stand only once. Compounds without any hit were thinned out: in the full panel of roughly 83,000, 20% have a hit.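 Compound tested at a single concentration for 48 hours in 96-well plates; a percent growth value below 10 was scored as active.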 A number with no mark means an inactive call. Active and inactive are the calls of the source.

For the experiment, the system named is A549/ATCC NSCLC. Put plainly: NCI-60 one-dose screen, 48 h (100 = growth as untreated, 0 = no growth, -100 = all killed). The settings on record: 10 µM.
Take `O=C(CNS(=O)(=O)Cc1ccccc1)NNc1ccccc1`: the growth is 55.8%. As to `COc1ccc2c(c1)[nH]c1c(/C=C/c3ccccc3)nccc12`, the growth was 87.3%.

As for `COc1ccc(C(C#N)=C2C=CC(=NO)C=C2)cc1`, the growth is 88.9%. With `Cc1cc(C)c(N2C(=O)CC(Sc3ccccc3N)C2=O)c(C)c1` (centres undefined) the figure was 74.8%; with `O=C1C=CC(=O)N1c1ccc(N2C(=O)C=CC2=O)cc1`, 101%; with `O=C1C(Cl)=C(Cl)C(Cl)(Cl)C(Cl)C1(Cl)Cl` (centres undefined), 105%. For `O=C(O)c1ccccc1.[Ag]`, the growth was 54%. Turning to `ClCCn1c(CCl)nc2ccc(Cl)cc21`, the growth was -12.5% (active). `COc1cc(N)ccc1Nc1c2ccccc2nc2ccccc12`: the growth is 40.8%. With `O=C1c2ccccc2CCC1(Br)Br` the figure was 96%. Consider `CN(C)CCNc1cccc2sc3ccc(O)cc3c(=O)c12`, for which the growth is 17.3%. With `CN(C)c1ccc(/C=C/c2ccnc3ccccc23)cc1N` the figure was 72.6%; with `Cn1c2nc3ccccc3c-2nc2ccccc21`, 96.1% and 86.3%. Next, `S=C1SCN(CCc2ccccc2)CN1CCc1ccccc1`: 90.8%; `CN(CC(=O)O)c1ccc(/C=C/c2ccnc3ccccc23)cc1`: 74.3%. `O=S(=O)(c1cc(Cl)ccc1O)c1cc(Cl)ccc1O`: the growth is 81.3%.

As for `O=[N+]([O-])c1cc(S(=O)(=O)Nc2ccccc2)ccc1Cl`, the growth was 91.6%. On to `Cc1cc(Cl)ccc1NC(=O)/C(Cl)=C1/Sc2ccccc2NC1=O`, for which the growth was 112%. Next, `Cn1ncc2cc3c(Nc4ccc(Cl)cc4)cccc3nc21`: 80%.
